Screening results deposited in PubChem BioAssay by National Center for Advancing Translational Sciences (NCATS).
This is a sample that favours compounds with a hit; in the whole collection about 10% have one here.
G9a block: inhibitors of human histone lysine methyltransferase G9a. Q96KQ7. G9a H3K9 monomethylation, AlphaScreen, 2 h. Potency, µM (series often up to 102 µM), for inactives: at the top dose activity, negative = inhibition, actives largely listed as inhibitors. hit rate 8.8% among 350,000; further: potency means the concentration at half of the fitted maximal effect; on the % scale 0 is the no-effect control and ±100 the full control effect; nearly all actives have a fitted effect of over 75% in size
Target sequence (Q96KQ7 913-1193 limits assumed): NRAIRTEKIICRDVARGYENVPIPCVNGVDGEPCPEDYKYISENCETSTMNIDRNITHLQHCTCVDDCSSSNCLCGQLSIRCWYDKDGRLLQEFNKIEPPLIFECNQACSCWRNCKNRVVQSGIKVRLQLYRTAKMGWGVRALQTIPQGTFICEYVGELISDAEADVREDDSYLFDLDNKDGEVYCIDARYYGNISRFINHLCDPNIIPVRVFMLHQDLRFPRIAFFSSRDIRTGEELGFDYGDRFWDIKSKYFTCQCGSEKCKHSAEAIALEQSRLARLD
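Signal arises when biotinylated H3K9 peptide, once monomethylated, bridges streptavidin donor and antibody-captured acceptor beads. Enzyme at 20 nM was preincubated 15 min with test compounds; peptide 500 nM and SAM 20 uM then reacted for 2 h.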
CtBP-E1A inh: blocks the CtBP interaction with E1A; AlphaScreen GST-E1A/His-CtBP binding, 1536-well; stronger effect = lower value; activity change, % (no concentration beside the values); hit rate 0.49% among 340,000; AID 651724; in the data active means activity change below about -65%; inconclusive means mostly about -30% to -63%; further: on the % scale 0 is the no-effect control and ±100 the full control effect
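Steps: dispense buffer (Tris pH 8.0, NaCl 300 mM, TCEP 1 mM, BSA, Tween 20); add 5X protein mix (GST-E1A, His-CtBP, 125 nM each); pin 23 nL compound; 2 h at 37 °C, dark; add 5X beads (50 ug/mL); 1 h; read.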
HP1b binding inh: HP1-beta chromodomain-methylated histone interaction inhibition | AID 540317 | AlphaScreen HP1-beta / biotin-H3K9me3 peptide binding | hit rate 0.56% among 390,000 | Potency, µM (highest dose often 114 µM), inactives show top-dose activity change, negative = inhibition, hits mostly inhibitors | P83916; further: potency means the concentration at half of the fitted maximal effect; nearly all actives have a fitted effect of over 70% in size
Target sequence (P83916 whole entry, looked up): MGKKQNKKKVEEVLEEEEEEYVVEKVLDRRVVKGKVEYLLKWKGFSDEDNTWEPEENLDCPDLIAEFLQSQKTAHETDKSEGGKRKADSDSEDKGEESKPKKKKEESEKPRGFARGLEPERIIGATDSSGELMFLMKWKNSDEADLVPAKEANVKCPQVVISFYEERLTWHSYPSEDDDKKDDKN
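AlphaScreen: HP1-beta (50 nM) preformed 30 min with biotin-H3(1-18)K9me3 peptide (50 nM) in PBS pH 7.4, 0.01% Tween-20. Compound added for 30 min at RT, then streptavidin donor/nickel chelate acceptor beads (10 ug/mL) for 30 min.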
JMJD2A Tudor: JMJD2A Tudor domain (human) inhibition; O75164; hit rate 4.4% among 390,000; Potency, µM (titrated, usually from 114 µM), without a hit: top-dose activity change, negative = inhibition, hits mostly inhibitors; AlphaScreen JMJD2A-Tudor / H3K4me3 peptide binding; further: potency means the concentration at half of the fitted maximal effect; on the % scale 0 is the no-effect control and ±100 the full control effect; nearly all actives have a fitted effect of over 50% in size
Six1-Eya2 inh: blocks human Six1 binding to Eya2. activity change, % (concentration not given with the values). hit rate 0.56% among 360,000. Q15475+O00167. AlphaScreen GST-Six1/His-Eya2 binding, biochemical; stronger effect = lower value; in the data active means activity change below about -65%; inconclusive means mostly about -30% to -63%; further: on the % scale 0 is the no-effect control and ±100 the full control effect
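AlphaScreen with GST-Six1 and His-Eya2 (5X mix: 250 nM and 500 nM), glutathione donor and nickel acceptor beads; buffer 50 mM Tris pH 8.0, 300 mM NaCl, 1 mM TCEP; 1 h at 37 C in the dark.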
BAZ2B inh: BAZ2B (human) inhibition | AlphaScreen BAZ2B-H3K14Ac peptide displacement | hit rate 4.4% among 360,000 | Q9UIF8 | Potency, µM (doses to about 114 µM), inactives show at the top dose activity change, negative = inhibition, usual class: inhibitors; further: potency means the concentration at half of the fitted maximal effect; on the % scale 0 is the no-effect control and ±100 the full control effect; nearly all actives have a fitted effect of over 60% in size
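Multi-concentration screen (max 110 uM) measuring displacement of acetylated histone H3 peptide from BAZ2B by AlphaScreen, using 50 nM protein, 50 nM peptide and 10 ug/mL streptavidin donor plus Ni-chelate acceptor beads.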
* = called active by the depositor; [ ] = another dose, or the depositor's remark. Unless noted, the call rests on the fitted dose curve; in most records, active means well fitted inhibition curve with a large enough effect; inconclusive means small, poorly fitted or top-dose-only effect; inactive means no such curve, though single readings can be large or run the other way.

`COc1ccc(S(=O)(=O)N2CCN(c3ccc(F)cc3)CC2)cc1OC` gave G9a block -1%, CtBP-E1A inh 0, HP1b binding inh 28%, JMJD2A Tudor 2%, Six1-Eya2 inh 7 and BAZ2B inh inconclusive.
CCN1CCN(c2nc(C)nc3c2sc(=S)n3C)CC1 was read as G9a block 6.3µM*, CtBP-E1A inh -14, HP1b binding inh -14%, JMJD2A Tudor inconclusive, Six1-Eya2 inh 2 and BAZ2B inh -5%.
For C#Cc1ccc([C@@H]2C=C(C(=O)OCC=C)O[C@H](OCCCCO)C2)cc1 the results were G9a block inconclusive, CtBP-E1A inh 3, HP1b binding inh 30%, JMJD2A Tudor -34%, Six1-Eya2 inh -4 and BAZ2B inh 50µM*.
For COc1ccc(NC(=O)CN(C)C(=O)c2cc(-c3cccs3)nn2-c2ccccc2)cc1 the results were G9a block 50µM*, CtBP-E1A inh 1, HP1b binding inh 5%, JMJD2A Tudor -21%, Six1-Eya2 inh -14 and BAZ2B inh -5%.
COc1cccc(CNCc2ccccc2OC)c1 was read as G9a block 32µM*, HP1b binding inh inconclusive, JMJD2A Tudor -100%, Six1-Eya2 inh 4 and BAZ2B inh -5%.
Screening CCOC(=O)C1CCCN(C(=O)Cc2ccc(Cl)cc2)C1 (stereo not drawn) returned G9a block 2%[59 µM], CtBP-E1A inh 0, HP1b binding inh 27%, JMJD2A Tudor 15%, Six1-Eya2 inh -1 and BAZ2B inh 2%.
CN(CC(=O)Nc1ccc(Cl)cc1)C(=O)c1ccc(-n2cncn2)c([N+](=O)[O-])c1 was read as G9a block -4%, CtBP-E1A inh 19, HP1b binding inh 16%, JMJD2A Tudor -9%, Six1-Eya2 inh 1 and BAZ2B inh 0%.
Screening Cc1ccc(Cl)cc1N1CCN(C(=O)C2CCN(c3nnc(-n4cccc4)s3)CC2)CC1 returned G9a block -1%[59 µM], CtBP-E1A inh -28, HP1b binding inh 29%, JMJD2A Tudor -14%, Six1-Eya2 inh -8 and BAZ2B inh 13%.
Cc1ccccc1NC1=C/C(=N\S(=O)(=O)c2cccs2)c2ccccc2C1=O was read as G9a block 3.2µM*, CtBP-E1A inh -85*, HP1b binding inh inconclusive, JMJD2A Tudor 6.3µM*, Six1-Eya2 inh -84* and BAZ2B inh 10µM*.
`O=C(O)c1cccnc1SCc1cn2cc(Br)ccc2n1` gave G9a block 50µM*, HP1b binding inh 5%, JMJD2A Tudor -23%[11.4 µM], Six1-Eya2 inh 3 and BAZ2B inh inconclusive.
Oc1ccccc1/C=N/NC(=S)NC1CC2CCC1C2 (stereo not drawn) was read as G9a block inconclusive, CtBP-E1A inh -84*, HP1b binding inh -10%, JMJD2A Tudor inconclusive, Six1-Eya2 inh -85* and BAZ2B inh inconclusive.
`CN(C)CC(C)(C)CNS(=O)(=O)c1ccc(Cl)cc1` gave G9a block -63%, CtBP-E1A inh 3, HP1b binding inh 40%, JMJD2A Tudor -8% and Six1-Eya2 inh 10.
`Cc1cc(Cl)ccc1OCC(=O)N(Cc1ccc(N(C)C)cc1)CC1CCCO1` (stereo not drawn) gave G9a block 18µM*, HP1b binding inh inconclusive, JMJD2A Tudor 28µM* and BAZ2B inh 11µM*.
Screening CCOc1cc(C2c3c(oc4ccccc4c3=O)C(=O)N2Cc2ccccc2Cl)ccc1O (stereo not drawn) returned G9a block -1%[59 µM], HP1b binding inh 25%, JMJD2A Tudor -8% and BAZ2B inh -9%.
`S=c1[nH]nc(-c2ccco2)n1/N=C/c1ccc(Cl)c(Cl)c1` gave G9a block 1.6µM*, CtBP-E1A inh -4, HP1b binding inh -12%, JMJD2A Tudor 79µM*, Six1-Eya2 inh -15 and BAZ2B inh -12%.
Screening CCOCCn1c(N2CCCC2)nc2c1c(=O)[nH]c(=O)n2C returned G9a block inconclusive, HP1b binding inh 18%, JMJD2A Tudor -6%, Six1-Eya2 inh 6 and BAZ2B inh 56µM*.
Screening O=C(N/N=C/c1ccc(Cl)cc1Cl)c1ccc2nc[nH]c2c1 returned G9a block 71µM*, HP1b binding inh 26%, JMJD2A Tudor 7%, Six1-Eya2 inh -8 and BAZ2B inh -33%.
`O=C(Nc1ccc(F)cc1F)c1noc2c1CCC2` gave G9a block inconclusive, CtBP-E1A inh 4, HP1b binding inh inconclusive, JMJD2A Tudor 79µM*, Six1-Eya2 inh -5 and BAZ2B inh 56µM*.
C=CCN(C(=O)CSc1nc2c(sc3ccccc32)c(=O)n1CCN(CC)CC)c1ccccc1 was read as G9a block 45µM*, CtBP-E1A inh -5, HP1b binding inh -9%, JMJD2A Tudor inconclusive, Six1-Eya2 inh -12 and BAZ2B inh inconclusive.
For Clc1ccccc1CNc1nc2ccccc2c2nc(-c3cccnc3)nn12 the results were G9a block 2%[59 µM], HP1b binding inh 29%, JMJD2A Tudor 0% and BAZ2B inh 1%.
`Cc1ccc2[nH]c(=S)cc(C)c2c1` gave G9a block -24%[59 µM], CtBP-E1A inh 0, HP1b binding inh 37%, JMJD2A Tudor -14%, Six1-Eya2 inh -8 and BAZ2B inh 4%.
O=C1S/C(=C/c2ccc(N3CCOCC3)o2)C(=O)N1Cc1ccc(F)cc1 was read as G9a block 7.9µM*, CtBP-E1A inh -6, HP1b binding inh 19%, JMJD2A Tudor 89µM*, Six1-Eya2 inh 7 and BAZ2B inh -33%.
Screening N=C(N)S/C=C\C(=O)O returned G9a block 25µM*.
For Clc1ccccc1-c1ncc2ccccn12 the results were G9a block inconclusive, CtBP-E1A inh 0, HP1b binding inh inconclusive, JMJD2A Tudor 18µM*, Six1-Eya2 inh -9 and BAZ2B inh 56µM*.
Cc1ccc(S(=O)(=O)N(C)CCCC(=O)Nc2ccc(F)cc2)cc1 was read as G9a block -28%, CtBP-E1A inh -12, HP1b binding inh 38%, JMJD2A Tudor -11% and Six1-Eya2 inh 9.
`CCCCn1c(N)c(N(CCOC)C(=O)C2CCN(C(=O)c3ccc(F)cc3)CC2)c(=O)[nH]c1=O` gave G9a block -29%, CtBP-E1A inh -7, HP1b binding inh 9%, JMJD2A Tudor -3%, Six1-Eya2 inh 10 and BAZ2B inh -6%.
